Assay outcomes from PubChem.
GalR3 antag – blocks the human galanin receptor 3. O60755. HEK293 GalR3-CNG cAMP membrane potential fluorescence; galR3 body fused to GalR1 C-terminus. inhibition, % at 3 µM. hit rate 0.44% among 360,000. AID 651719;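 active = inhibition above the screen-wide average plus 3 SD, cut at about 13% in these data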;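 also: forskolin and galanin both at EC90 stimulate the cells; cAMP rise reported by CNG channel membrane potential dye signal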
Target sequence (O60755 1-299 limits assumed): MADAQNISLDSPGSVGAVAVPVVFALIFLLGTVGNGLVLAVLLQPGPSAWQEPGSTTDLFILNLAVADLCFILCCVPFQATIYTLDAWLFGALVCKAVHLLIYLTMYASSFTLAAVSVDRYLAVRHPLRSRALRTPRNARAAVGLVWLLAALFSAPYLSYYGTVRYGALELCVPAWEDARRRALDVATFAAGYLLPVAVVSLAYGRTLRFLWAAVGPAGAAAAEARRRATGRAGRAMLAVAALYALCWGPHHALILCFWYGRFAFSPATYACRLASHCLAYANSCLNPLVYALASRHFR
H9c2 protect – modulators protecting cardiomyocytes from myocardial damage; protection from H2O2 cell death, % at 20 µM; AID 588492; hit rate 0.63% among 360,000; H9c2 cardiomyocytes, H2O2 injury protection, ATPLite, 2 h;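 active = compounds giving at least 50% protection of heart cells from peroxide-induced death in the single-dose screen, raw or plate-pattern-corrected value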
SMARCA2 activ – increases SMARCA2 function in MMTV reporter cells | AID 652017 | activation, % at 9.1 µM | hit rate 1% among 370,000 | MG213 cells, MMTV-luciferase reporter, dexamethasone, overnight; in the data active = activation above about 7.8%
NR2F2 inh – inhibitors of human COUP-TFII (NR2F2); P24468; HEK293T NGFI-A luciferase reporter, luminescence; hit rate 0.7% among 370,000; inhibition, % at 8.6 µM;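 active = inhibition above a per-plate cutoff, mean inhibition of test wells between control levels plus 3 SD, cut at about 38% in these data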;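 also: cells cotransfected with COUP-TFII expression vector driving the NGFI-A reporter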
Gli-Sufu block – antagonists of Gli-Sufu signaling; Sufu-KO-LIGHT fibroblasts, Gli luciferase reporter luminescence; inhibition, % at 5 µM; hit rate 0.74% among 340,000;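 active = inhibition above about 55%, limit read from the data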
GAA850 FXN act – increases GAA850 frataxin promoter reporter activity. HEK293 lucGAA850 FXN promoter luciferase reporter, 24 h; percent of 10 µM SAHA response. activation, % at 6 µM. hit rate 0.56% among 360,000;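 active = activation above the average of all compounds screened plus 3 SD, cutoff fixed separately per campaign, cut at about 7.5% in these data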
Gli-Sufu confirm – confirmation of Gli-SUFU pathway antagonists | shares compounds with Gli-Sufu block | Sufu-KO-LIGHT cells, Gli luciferase reporter, luminescence | inhibition, % at 5 µM | hit rate 40% among 2,500;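 active = mean inhibition at 5 µM reaching about 45%, limit read from the data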
SufuKO cytotox – cytotoxic in Gli-SUFU antagonist counter-screen; hit rate 32% among 2,500; Sufu-KO-LIGHT cells cytotoxicity, ATP luminescence; AID 651994; shares compounds with Gli-Sufu block; cytotoxicity, % at 5 µM;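 active = mean cytotoxicity at 5 µM above about 25%, limit read from the data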;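 also: cells exposed to compound overnight for roughly 16 to 18 hours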
Wnt3a cs – inhibits Wnt3a reporter, counter-screen for Gli-SUFU antagonists | inhibition, % at 6.25 µM | hit rate 20% among 2,500 | shares compounds with Gli-Sufu block | AID 651995 | Wnt-LIGHT cells, Wnt3a-driven luciferase reporter, luminescence;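 active = mean inhibition above about 25%, limit read from the data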
Each line names hits and unclear results; the compound was inactive in the other large screens (follow-up assays come after a bar, where shown). The list is not random: actives were taken first. Their share in the collection is about 3.4%.

O=C1NCCN1Cc1ccc(Cl)cc1	none | Gli-Sufu confirm inactive | SufuKO cytotox inactive | Wnt3a cs inactive
COc1ccccc1OCCNC(=O)C1CC(=O)N(c2cccc(SC)c2)C1 (centres undefined)	Gli-Sufu block 95 | Gli-Sufu confirm inactive | SufuKO cytotox inactive | Wnt3a cs inactive
COCCNC(=O)CCn1nc(-c2ccc(Cl)cc2)c2ccccc2c1=O	none (no result: GalR3 antag, SMARCA2 activ, NR2F2 inh) | Gli-Sufu confirm inactive | SufuKO cytotox inactive | Wnt3a cs inactive
Cc1csc(NC(=O)CSCC(=O)Nc2ccccc2)n1	Gli-Sufu block 99 | Gli-Sufu confirm inactive | SufuKO cytotox inactive | Wnt3a cs inactive
CCCSc1ccc([C@H]2N[C@@](C)(C(=O)OC)[C@H]3C(=O)N(CC)C(=O)[C@@H]23)cc1	none
CCOC(=O)c1ccc(NC(=O)CSc2nnc(CNC(=O)c3ccccc3F)o2)cc1	Gli-Sufu block 95.6 | Gli-Sufu confirm inactive | SufuKO cytotox inactive | Wnt3a cs inactive
Cc1c(C(=O)N2CCCCCC2)c(S(=O)(=O)Nc2ccccc2F)c(C)n1C	none | Gli-Sufu confirm inactive | SufuKO cytotox inactive | Wnt3a cs inactive
CCOC(=O)NC1CCc2cc(OC)c(OC)c(OC)c2-c2ccc(SC)c(=O)cc21 (centres undefined)	Gli-Sufu block 55 | Gli-Sufu confirm 56 | SufuKO cytotox 68 | Wnt3a cs 26
CCn1c(C)[n+](Cc2ccccc2)c2ccc(Cl)cc21	none
Nc1nc(SCC(=O)Nc2ccccc2C(F)(F)F)[nH]c(=O)c1-c1ccccc1	none
CN[C@H]1CCc2cc(OC)c(OC)c(OC)c2-c2ccc(OC)c(=O)cc21	none
Cc1sc(-c2ccccn2)nc1OC(=O)c1ccc(Cl)c(Cl)c1	none
O=S(=O)(Nc1ccc(F)cc1Cl)c1ccc(-c2cnc(C3CC3)o2)cc1	none | Gli-Sufu confirm inactive | SufuKO cytotox 50 | Wnt3a cs inactive
COc1cc(/C=N/Nc2nc(C)cc(=O)[nH]2)ccc1OC(=O)c1cccnc1	none
CC1=C(C(N)=O)C(c2cccnc2)n2nc(SCc3ccccc3Cl)nc2N1 (centres undefined)	Gli-Sufu block 58 (no result: GalR3 antag, SMARCA2 activ, NR2F2 inh) | Gli-Sufu confirm inactive | SufuKO cytotox inactive | Wnt3a cs inactive
COc1ccc(CNCC(O)COc2cccc3c2OC(C)(C)C3)cc1 (centres undefined)	Gli-Sufu block 60 | Gli-Sufu confirm 61 | SufuKO cytotox 28 | Wnt3a cs inactive
O=C(Cn1ncc2ccccc21)N1CCN(c2cccc(C(F)(F)F)c2)CC1	Gli-Sufu block 56 | Gli-Sufu confirm inactive | SufuKO cytotox inactive | Wnt3a cs inactive
CCOc1ccc(N(C)C(=O)CCc2nnc3ccc(N4CCCCC4)nn23)cc1	Gli-Sufu block 59 | Gli-Sufu confirm inactive | SufuKO cytotox inactive | Wnt3a cs inactive
O=C(COC(=O)CCCSc1nc2ccccc2[nH]1)NC(=O)NC1CCCC1	none | Gli-Sufu confirm inactive | SufuKO cytotox inactive | Wnt3a cs inactive
FC(F)(F)c1cc(CNC2CCC23CCCCC3)ccc1Cl (centres undefined)	none (no result: GalR3 antag, H9c2 protect, SMARCA2 activ, Gli-Sufu block, GAA850 FXN act)
O=C(COc1ccc2ccccc2c1)NNC(=O)c1ccccc1	none | Gli-Sufu confirm inactive | SufuKO cytotox inactive | Wnt3a cs inactive
O=C(c1cc(-c2ccccc2)on1)N1CCC(Oc2cccnc2)CC1	none (no result: GalR3 antag, H9c2 protect, Gli-Sufu block, GAA850 FXN act)
COP(=O)(OC)C(NC(=O)OCc1ccccc1)C(C)C (centres undefined)	none (no result: GalR3 antag, H9c2 protect, Gli-Sufu block, GAA850 FXN act)
COc1ccc(-c2nc(CCl)cs2)cc1OC	Gli-Sufu block 60 | Gli-Sufu confirm inactive | SufuKO cytotox inactive | Wnt3a cs inactive
O=C(c1ccc(N2CCCC2=O)cc1)N1CCOCC1	none
CC1(C)COCN1C(=O)c1ccc(C#N)cc1	none | Gli-Sufu confirm inactive | SufuKO cytotox inactive | Wnt3a cs inactive
